# Laboratory results reported in PubChem BioAssay AID488890 (Southern Research Specialized Biocontainment Screening …, 2010).
# The campaign covered roughly 320,000 compounds. About 1,300 (0.41%) were called active. Not shown: some 3% with an inconclusive outcome. No rule for the calls is given here. The list is a sample of the results. Results with a measured potency or affinity are listed apart.
# Assay: growth inhibition of non-replicating M. tuberculosis (AID 488890);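 also: plate controls were DMSO cells for no effect and high antibiotic wells for full effect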
# Conditions: Mycobacterium tuberculosis non-replicating, at 25 µM, stronger effect = higher value
row,Structure (SMILES),inhibition
1,O=S(=O)(c1ccc2nc(COc3ccccc3)[nH]c2c1)N1CCOCC1,-3.8%
2,CC(C)(C)C(=O)CN1C2=NCCCN2c2ccccc21,12.1%
3,CCOc1ccc(N(CC(=O)NCc2ccccc2)S(=O)(=O)c2ccc(C)cc2)cc1,0.73%
4,COC(=O)c1ccc(C)c(NC(=O)C2COc3ccccc3O2)c1 (stereo unspecified),57.8%
5,CCN(CC1COc2ccccc2O1)C(=S)NC1CC2CCC1C2 (stereo unspecified),0.66%
6,COC(=O)c1ccccc1NC(=O)C1COc2ccccc2O1 (stereo unspecified),59.7%
7,CC1CCCC(NC(=O)C2COc3ccccc3O2)C1C (stereo unspecified),17.1%
8,Cc1[nH]c2ccccc2c1C(=O)C(C)OC(=O)c1ccccc1NCCO (stereo unspecified),17.8%
9,CCCCN(Cc1ccco1)S(=O)(=O)c1csc(C(N)=O)c1,38.5%
10,CSc1ccccc1C(=O)N(C)C(c1ccccc1)c1ccccc1,13.8%
11,CCNc1nc(NC(C)C)nc(SCCOc2ccc(C)cc2)n1,6.84%
12,C=CCc1cc(C)ccc1OCCCn1ccnc1,26.9%
13,Cc1cc(OCCCn2ccnc2)cc(C)c1Cl,-6.72%
14,C=CCc1cc(Cl)ccc1OCCn1ccnc1,31.9%
15,Clc1ccc(SCCCCn2cncn2)cc1,26.1%
16,Cc1cc(C)cc(OCCCn2ccnc2)c1,76%
17,Clc1ccc(SCCn2ccnc2)cc1,71.2%
18,Cc1ccc(OCCCn2ccnc2)cc1C,70.8%
19,Cc1cc(OCCCn2ccnc2)ccc1[N+](=O)[O-],39.3%
20,CS(=O)(=O)N1CCC(C(=O)NCCN2CCN(Cc3ccccc3)CC2)CC1,-1.43%
21,Cc1ccc(-c2csc(N3CCC[C@@H]3C(=O)NCCn3c(C(F)(F)F)nc4ccccc43)n2)cc1,42.9%
22,C[C@@H](NC(=O)c1nc[nH]c1C(=O)N[C@H](C)c1ccccc1)c1ccccc1,66%
23,O=C(O)c1ccc2c(=O)n3cc(C(=O)c4ccccc4O)cc(Cl)c3nc2c1,-0.88%
24,Fc1ccc2c(c1)C(c1ccncc1)=NNC(c1ccc(Br)cc1)=N2,21.1%

row,Structure (SMILES),inhibition
1,O=C(N/N=C/c1ccc2cccnc2c1)c1ccco1,14.9%
2,COc1ccc(CCNS(=O)(=O)c2c(N)n(C)c(=O)n(C)c2=O)cc1OC,3.12%
3,CCOc1ccc(C(=O)Nc2cc(S(=O)(=O)Nc3ccccc3Cl)ccc2N2CCOCC2)cc1,4.51%
4,CS(=O)(=O)N(CC(=O)NCC1CCCO1)c1cc(Cl)cc(Cl)c1 (stereo unspecified),-12.1%
5,Clc1cc(Br)ccc1OCCn1ccnc1,40%
6,Cc1ccc(OCCCn2ccnc2)c(Br)c1,27.2%
7,Clc1ccccc1OCCCn1ccnc1,-0.75%
8,Clc1ccc(OCCn2ccnc2)c2ccccc12,17.9%
9,O=C(CCNC(=O)C1CCN(S(=O)(=O)c2ccccc2)CC1)NCCc1ccc(Cl)cc1,1.82%
10,CN1CCN(C(=O)C2CCCN(S(=O)(=O)c3ccc(Br)cc3)C2)CC1 (stereo unspecified),8.61%
11,COc1ccc(CCn2c(N3CCN(Cc4ccccc4)CC3)nc3c2c(=O)[nH]c(=O)n3C)cc1,15.1%
12,CC1(c2nnc(-c3ccccc3)o2)CC(c2ccccc2)=NO1 (stereo unspecified),79.5%
13,CC1(c2nnc(-c3ccc(Cl)cc3)o2)CC(c2cccc(Cl)c2)=NO1 (stereo unspecified),79.6%
14,CC1(c2nnc(-c3cccc(Cl)c3)o2)CC(c2ccc(F)cc2)=NO1 (stereo unspecified),70.9%
15,CC1(c2nnc(-c3ccc(Cl)cc3)o2)CC(c2ccc(Cl)cc2)=NO1 (stereo unspecified),36.6%
16,Cc1ccc(OCCn2ccnc2)c(C)c1,6.35%
17,CCOc1cc(/C=C2\CCn3c2nc2cc(Cl)ccc2c3=O)ccc1O,9%
18,CN(c1ccccc1)S(=O)(=O)c1cc(Cl)ccc1Cl,28.7%
19,CCOc1cc(NC(=O)c2ccccc2OC)c(OCC)cc1NC(=O)c1ccccc1,8.11%
20,C/C(=N\NC(=O)c1ccccc1)c1ccc2c(c1)OCO2,35.4%
21,C/C(=N\NC(=O)c1ccc2c(c1)OCO2)c1ccc2c(c1)OCO2,41.2%
22,O=C(CCSc1ccccc1)NCc1cccnc1,-1.43%
23,O=C1NC(=O)N(Cc2ccc(F)cc2)C(=O)/C1=C\C=C\c1ccco1,75.2%
24,CN1C(=O)/C(=C/C=C/c2ccco2)C(=O)NC1=S,-21.1%

row,Structure (SMILES),inhibition
1,O=C1NC(=O)N(c2ccccc2)C(=O)/C1=C/C=C/c1ccco1,-12.6%
2,Cc1cc(C)cc(N2C(=O)NC(=O)/C(=C\C=C\c3ccco3)C2=O)c1,2.52%
3,Cc1ccc(N2C(=O)NC(=O)/C(=C\C=C\c3ccco3)C2=O)cc1,18.7%
4,Cc1ccc(N2C(=O)NC(=O)/C(=C\C=C\c3ccco3)C2=O)cc1C,13%
5,COc1ccc(NC(=O)CCNS(=O)(=O)c2ccccc2F)cc1S(N)(=O)=O,-0.54%
6,Cc1ccccc1C1c2[nH]c3ccccc3c2CCN1C(=O)c1ccc(=O)n(C)n1 (stereo unspecified),10.8%
7,CCOC(=O)c1c(C)c(C)n(Cc2ccc(OC)c(OC)c2)c1C,16.5%
8,Cc1cc(C(=O)COc2ccccc2C(N)=O)c(C)n1C,4.7%
9,Cc1cc(C(=O)COc2ccccc2C(N)=O)c(C)n1CC1CCCO1 (stereo unspecified),-26.6%
10,CCN(CC(=O)NC(=O)NCc1ccco1)Cc1nc2ccccc2c(=O)[nH]1,12.9%
11,COCCNC(=O)Cc1c(C)c2c(cc(C)c3c(C(C)(C)C)coc32)oc1=O,26.6%
12,O=C(CCc1nnc2n(Cc3ccc(F)cc3)c(=O)c3ccccc3n12)N1CCN(c2ccccn2)CC1,-3.25%
13,O=C(Nc1ccc(Cl)cc1)OCCn1nnnc1C(c1ccccc1)N1CCOCC1 (stereo unspecified),4.68%
14,CCN1CCN(c2ccc(S(=O)(=O)N3CCCCC3)cc2NC(=O)c2ccccc2)CC1,-11.8%
15,NS(=O)(=O)c1ccc(NC(=O)c2ccc(S(=O)(=O)N3CCOCC3)o2)cc1,1.05%
16,Cc1ccc(NC(=O)c2ccc([N+](=O)[O-])s2)cc1S(=O)(=O)N1CCOCC1,43.2%
17,Cc1ccc(C(=O)Nc2cccc(S(=O)(=O)N3CCCC3)c2)o1,-4.97%
18,O=C(Nc1ccc(S(=O)(=O)N2CCOCC2)cc1)c1ccc(Br)o1,-0.17%
19,O=C(Nc1cc(S(=O)(=O)N2CCOCC2)ccc1N1CCOCC1)c1ccc([N+](=O)[O-])s1,50.4%
20,O=C(Nc1ccc(S(=O)(=O)N2CCOCC2)cc1)c1ccc(Cl)s1,5.17%
21,COc1ccc(S(=O)(=O)N2CCCCC2)cc1NC(=O)c1ccc([N+](=O)[O-])o1,1.5%
22,CCOc1ccc2oc(C(=O)OCC(=O)NC3CCCC3)c(C)c2c1,9.82%
23,O=C(c1ccc2c(c1)CCN2S(=O)(=O)c1ccccc1)N1CCN(c2ccc(F)cc2)CC1,18.7%
